In all, about 33,000 sequences were measured (“E-score (-0.5 to 0.5)”: median about -0.013, highest 2% from about 0.3 on). Many of the other results were omitted from the sample, so the highest values are more common in it than they were.
molecular target: T1, Msn1 (UniProt P22148); assay: PBM E-score (8-mer binding enrichment) (E-score (-0.5 to 0.5)); higher = stronger / more preferred TF binding; details: protein concentration: 200 nM; construct: GST-full length
T1 sequence: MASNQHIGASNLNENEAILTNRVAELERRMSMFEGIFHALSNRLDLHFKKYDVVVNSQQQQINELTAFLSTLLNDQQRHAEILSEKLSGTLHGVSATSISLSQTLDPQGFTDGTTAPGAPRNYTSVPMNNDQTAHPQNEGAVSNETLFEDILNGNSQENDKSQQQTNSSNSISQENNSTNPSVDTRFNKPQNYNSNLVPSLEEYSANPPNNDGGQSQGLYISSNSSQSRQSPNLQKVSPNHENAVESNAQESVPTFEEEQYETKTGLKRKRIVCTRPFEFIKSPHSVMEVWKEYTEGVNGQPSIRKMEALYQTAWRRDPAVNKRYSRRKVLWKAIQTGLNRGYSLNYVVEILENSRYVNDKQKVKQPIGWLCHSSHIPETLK
Summary of the method: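 Each ungapped eight-base word and its reverse complement, pooled, received an E-score from the Universal PBM Analysis Suite. Underlying scans, normalised with masliner, recorded fluorescent anti-GST bound to GST-tagged yeast transcription factors. These were applied at about 100-200 nM to universal all-10-mer Agilent arrays double-stranded by primer extension.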

Sequence | PBM E-score
CCTTTGTC | 0.367
GAAATTAA | 0.34
ACAATACG | 0.0932
CCAAGAAA | 0.0697
ATTTCCAC | 0.106
CGATTGTC | 0.348
CAAGACAG | 0.0634
GTGGACGA | 0.18
CTTGGACA | 0.44
CGCATACG | -0.0304
ACAAATCT | 0.308
AATTCTCT | -0.229
ACAACATG | 0.0414
GCAAGGAC | 0.395
GGGGTGCA | -0.0694
ATAAATTA | 0.343
GAAGGTGA | -0.0331
AGGACATC | 0.477
CAGGACCA | -0.0434
CGGTCGCA | -0.0568
AGGACTAG | 0.273
AAGACAGA | 0.216
CCCGTAAG | -0.117

Sequence | PBM E-score
AGATTGCC | -0.0449
GCGGACCA | 0.0483
AGTCGAGA | 0.0774
CACCCGTG | -0.213
AAAATTTG | 0.16
TAGGGTGA | -0.1
CCTCGTTC | -0.202
CACTAATA | 0.0713
AAATTCGT | 0.256
GAGTATGC | -0.0467
CGACATAC | 0.281
ACAAGTCA | 0.0996
ATTGTCAA | 0.12
CCCGACAC | -0.0956
TAAGATAA | 0.0274
CATTTGTC | 0.485
AGGACTAA | 0.309
ATCGGACC | 0.0183
GCAGGGAC | 0.163
ATTTGTAC | 0.46
CCAGACAA | 0.258
ATTTGTAA | 0.169
CCTATGTA | -0.0586

Sequence | PBM E-score
AGTCTCAA | -0.0719
GAAAGACA | 0.227
CTGTGACA | 0.316
ATTGTTCG | 0.259
AAACCTTC | -0.288
ACGTACAG | -0.0675
ATGTCGCA | 0.38
ATGGAGCG | -0.0801
CCTACCAA | 0.133
AATACCCA | -0.0704
TAACAAAA | 0.228
GCTCGAAA | -0.00351
AGGACAGC | 0.078
GTAAGCTA | 0.0896
ATTTTGTC | 0.468
GACAAAGA | 0.404
TCAAGACA | 0.247
ACATATTG | 0.321
CTTTGTGA | 0.126
AGGTCGCG | 0.0713
ACAGCCGA | -0.16
ACAGCCTG | -0.0349
TAAGCTCA | -0.0986

Sequence | PBM E-score
TAAGGAGA | -0.255
CGGGACCA | -0.152
ACAACGGG | 0.161
ATTTGGAC | 0.366
CGCAATAA | 0.212
CGATGACG | -0.158
ATTACGCG | -0.059
CTTGTTAA | -0.0116
AATCCAAG | 0.0229
TCTTGTCA | 0.238
GTTTAGCA | 0.0757
AAGTCGGA | 0.158
CGCCAATC | -0.0945
GGAGGACA | 0.4
AGTCATAA | 0.0855
CTCAGTCA | -0.173
CAAATGTA | 0.276
CCTGTCTA | 0.143
TCTAGACA | 0.332
GATTTGGC | -0.221
GACAAGGA | 0.311
AATTGTGT | -0.0542
CCAAAAAC | 0.0933

Sequence | PBM E-score
CCGCTAAG | 0.0391
CCAGGGAC | 0.0428
CGTGTCGC | 0.202
CACAAGAC | -0.118
ATCCTATG | -0.0491
ACTTTGTG | 0.0353
GAGACCTC | -0.0881
GCCGACGC | 0.0201
CAGTCCTA | 0.0807
AATAACTC | 0.00363
GGACAGAC | 0.375
GGACAGAA | 0.332
GCACATGA | -0.0829
CAATGAAA | 0.0415
GTTGTCCA | 0.381
ACAGACAG | 0.222
CTGTCACC | -0.0649
GGTCAAAC | 0.114
CGAGGACC | -0.14
AATTTTGT | 0.34
ACTCCTCG | -0.00289
AATAGGAT | 0.157

— the supplement of paper PMC3334620
